Molecules are shown by their SMILES. Results filed as inconclusive are left out. Calls of active or inactive are those of the source. Unless noted, calls follow the shape of the dose curve; as a rule, active = well fitted curve in the direction sought with a large enough effect; inconclusive = small, poorly fitted or top-dose-only effect, or another doubt; inactive = no such curve, though single readings can be large; an effect the other way counts as inactive or inconclusive.

Our source for the Potency, max response and activity values is PubChem BioAssay (NCATS).

A short description of test [1]: P-glycoprotein substrates identified in KB-3-1 adenocarcinoma cell line, qHTS therapeutic library screen (AID 1346986).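 Also: potency is read from the fitted curve at half-maximal effect; potency is for cytotoxicity meaning loss of cell viability; nearly all actives have a fitted effect of over 60% in size.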 In outline:
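In 1536-well format, 500 cells/well received pinned compound titrations and were incubated 72 h, 5% CO2. Viability was read by CellTiter-Glo; cytotoxic if AC50 < 10 uM and efficacy >50%.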

Test [2] in a line: Primary qHTS for inhibitors of nuclear receptor binding SET domain protein 2 (NSD2) in an isogenic RCH-ACV NSD2 p.E1099K mutant (9B) (AID 1645876; also: potency is read from the fitted curve at half-maximal effect; nearly all actives have a fitted effect of over 70% in size). (Quantitative high-throughput screening tests each substance at several concentrations.)
Test [3] in a line: Primary qHTS for inhibitors of nuclear receptor binding SET domain protein 2 (NSD2) in an RCH-ACV wild type WT cells (2C) (AID 1645877). Also: potency is read from the fitted curve at half-maximal effect; nearly all actives have a fitted effect of over 70% in size.
Test [4] deals with Glutathione peroxidase 1 (Homo sapiens) (UniProt P07203). Description: Primary qHTS Assay for Inhibitors of Recombinant Selenoprotein Glutathione Peroxidase 1 (GPX1) (AID 1845191). Also: nearly all actives have a fitted effect of over 65% in size. In outline:
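GR-coupled readout: NADPH consumption tracked by fluorescence, ex 340/em 450 nm, at t=0 and after 15 min at RT. Final mix 10 nM GPX1, 1 mM GSH, 0.5 mM CHP, 0.5 mM NADPH, 100 nM GR, 0.01% BSA, following 30 min enzyme–compound preincubation.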

Test [5] in a line: qHTS Assay for Identifying Gametocytocidal Compounds (AID 743244). Also: potency is read from the fitted curve at half-maximal effect.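 As to max response: % is scaled to controls: 0 for no effect and ±100 for the full control effect; actives lower the fluorescent signal which means gametocytes are killed.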 Conditions: P. falciparum 3D7 stage III-V gametocytes, alamarBlue, 72 h; max response: stronger effect = lower value. In outline:
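Compounds are pinned into medium, gametocytes (stage III–V, 3D7, 20,000 cells/well) added, and plates held 72 h at 37 °C in 5% CO2. AlamarBlue follows for 24 h before fluorescence reading.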

Test [6] in a line: P-glycoprotein substrates identified in KB-8-5-11 adenocarcinoma cell line, qHTS therapeutic library screen (AID 1346987). Also: nearly all actives have a fitted effect of over 65% in size. Also: potency is read from the fitted curve at half-maximal effect. In outline:
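Luminescence from CellTiter-Glo, read 5 min after addition, quantified survival of KB-8-5-11 (P-gp-overexpressing) cells exposed to compounds for 72 h. AC50 was derived from concentration-response curves.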

The nature of test [7]: qHTS for Inhibitors of the Functional Ribonucleoprotein Complex (vRNP) of Lassa (LASV) Arenavirus: LASV Primary Screen - GLuc reporter signal (AID 1347082; calls by dose curve; tested in HEK293 reporter line; also: % is scaled to controls: 0 for no effect and ±100 for the full control effect; nearly all actives have a fitted effect of over 60% in size).
The target in test [8] is Catechol O-methyltransferase (Homo sapiens) (UniProt P21964). Description: Confirmatory Screen for Target Class Profiling of Small Molecule Inhibitors of Methyltransferases (AID 1745852; calls by dose curve). Particulars: MTase-Glo luminescence, SAH detection, recombinant enzyme; measured here: COMT max response; stronger effect = lower value.
Catechol O-methyltransferase (Homo sapiens), sequence (P21964 whole entry, looked up): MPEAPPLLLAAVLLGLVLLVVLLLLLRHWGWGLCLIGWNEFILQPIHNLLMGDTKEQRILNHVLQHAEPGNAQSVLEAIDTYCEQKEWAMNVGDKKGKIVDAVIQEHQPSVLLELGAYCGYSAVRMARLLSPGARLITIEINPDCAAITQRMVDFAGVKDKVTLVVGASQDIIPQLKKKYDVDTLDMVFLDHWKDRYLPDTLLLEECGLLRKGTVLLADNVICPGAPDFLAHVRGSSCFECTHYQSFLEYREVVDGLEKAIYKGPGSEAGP
The target in test [9] is Guanidinoacetate N-methyltransferase (Homo sapiens) (UniProt Q14353). The description is as above. Particulars: activity change, negative = inhibition: at 57.3 µM (top of the series) unless noted.
Test [10] concerns the target Nicotinamide N-methyltransferase (Homo sapiens) (UniProt P40261). Described as above. Conditions: MTase-Glo luminescence, SAH detection, recombinant enzyme; measured here: NNMT max response; stronger effect = lower value.
For test [11], the target named is Phenylethanolamine N-methyltransferase (Homo sapiens) (UniProt P11086). The test is described as above. Conditions: MTase-Glo luminescence, SAH detection, recombinant enzyme; measured here: PNMT max response; stronger effect = lower value.
Phenylethanolamine N-methyltransferase (Homo sapiens), sequence (P11086 whole entry, looked up): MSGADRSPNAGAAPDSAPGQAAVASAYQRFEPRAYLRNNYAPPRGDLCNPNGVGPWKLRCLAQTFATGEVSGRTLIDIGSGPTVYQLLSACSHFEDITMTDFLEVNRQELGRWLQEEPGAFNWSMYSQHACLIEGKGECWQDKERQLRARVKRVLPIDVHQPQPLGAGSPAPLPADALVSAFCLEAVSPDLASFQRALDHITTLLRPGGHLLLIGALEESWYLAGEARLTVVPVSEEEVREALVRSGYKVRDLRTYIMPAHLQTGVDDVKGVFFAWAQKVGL
The target of test [12] is Luciferin 4-monooxygenase (Photinus pyralis) (UniProt P08659). The test can be described thus: Biochemical firefly luciferase enzyme assay for NPC (AID 624030).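 Also: purified P. pyralis luciferase at 10 nM with luciferin and ATP substrate; 0% = DMSO and -100% = full luciferase inhibition by PTC124 control; nearly all actives have a fitted effect of over 70% in size.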 In outline: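 Purified P. pyralis luciferase at 10 nM in 50 mM Tris Acetate (final), luminescence read within 5 minutes of enzyme addition to compounds. Activity normalised to PTC124 versus DMSO; concentration-response curves classed by r2, magnitude and activity.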
Luciferin 4-monooxygenase (Photinus pyralis), sequence (P08659 whole entry, looked up): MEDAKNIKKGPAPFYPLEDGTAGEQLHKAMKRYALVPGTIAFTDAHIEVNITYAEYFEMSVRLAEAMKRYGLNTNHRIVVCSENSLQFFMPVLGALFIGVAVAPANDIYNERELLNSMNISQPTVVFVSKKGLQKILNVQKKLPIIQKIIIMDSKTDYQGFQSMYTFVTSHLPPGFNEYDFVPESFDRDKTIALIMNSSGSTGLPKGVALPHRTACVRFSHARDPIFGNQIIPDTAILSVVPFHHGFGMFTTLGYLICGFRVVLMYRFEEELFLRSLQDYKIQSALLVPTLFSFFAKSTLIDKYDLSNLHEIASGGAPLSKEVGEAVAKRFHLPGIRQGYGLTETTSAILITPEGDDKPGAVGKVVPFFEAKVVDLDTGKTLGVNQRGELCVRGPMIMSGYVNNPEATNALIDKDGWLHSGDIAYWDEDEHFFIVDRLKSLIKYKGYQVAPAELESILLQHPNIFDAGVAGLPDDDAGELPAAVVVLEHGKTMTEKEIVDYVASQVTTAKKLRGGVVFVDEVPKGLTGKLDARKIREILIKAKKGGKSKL

Test [13] is described as follows: S16 Schwann cell viability assay (CellTiter-Glo assay) (AID 624031). Also: potency is read from the fitted curve at half-maximal effect; nearly all actives have a fitted effect of over 70% in size. In outline:
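Native S16 rat Schwann cells in DMEM/10% FBS without phenol red were incubated overnight, then exposed to compounds for 24 h at 37 °C/5% CO2. Viability was read as ATP luminescence (CellTiter-Glo), normalized to no-cell wells and DMSO (0%).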
In general terms: ATP-based viability assays read luminescence as a measure of living cells.

Test [14] in a line: S16 Schwann cell PMP22 intronic element firefly luciferase assay (AID 624032). Also: potency is read from the fitted curve at half-maximal effect; nearly all actives have a fitted effect of over 30% in size. In outline:
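Rat S16 Schwann cells stably carrying firefly luciferase driven by a PMP22 intronic element, in 10% FBS, treated 24 h at 37 C. ONE-Glo luminescence normalized to PTC124 control and DMSO (0%); curves classed by r2, magnitude and activity.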

The nature of test [15]: S16 Schwann cell PMP22 intronic element beta-lactamase assay (AID 624044; calls by dose curve; also: potency is read from the fitted curve at half-maximal effect; nearly all actives have a fitted effect of over 15% in size). In outline: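 Beta-lactamase reporter under a PMP22 intronic regulatory element in stable S16 rat Schwann cells; 24 h compound exposure. 460 nm blue signal normalized between DMSO (0%) and potassium clavulanate, with 535 nm FRET tracking viability; curves classed by r2 and response.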
Test [16] deals with 3D7. Description: qHTS profiling for inhibitors of Plasmodium falciparum proliferation (AID 504749). Also: potency is read from the fitted curve at half-maximal effect; nearly all actives have a fitted effect of over 60% in size. Particulars: P. falciparum in erythrocytes, SYBR Green DNA, 72 h; series mostly up to 28.7 µM. In outline: (§1)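 Each compound contacts P. falciparum-infected red blood cells for 72 h at 37 C; lysis buffer (Tris, EDTA, saponin, Triton X, SYBR Green I) is added and fluorescence measured next morning; values normalized to controls.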

The subject of test [17] is 7G8. The description is as above. Particulars: P. falciparum in erythrocytes, SYBR Green DNA, 72 h; series mostly up to 28.7 µM. In outline: as §1
Test [18] has as its system AA1029. Described as above. Conditions: P. falciparum in erythrocytes, SYBR Green DNA, 72 h; series mostly up to 28.7 µM. In outline:
as §1

The test system of test [19] is AS120. The description is as above. Particulars: P. falciparum in erythrocytes, SYBR Green DNA, 72 h; series mostly up to 28.7 µM. In outline: as §1
For test [20], the system named is ATS189. Described as above. Particulars: P. falciparum in erythrocytes, SYBR Green DNA, 72 h; series mostly up to 28.7 µM. In outline: as §1
Test [21] concerns ATS95. Described as above. Particulars: P. falciparum in erythrocytes, SYBR Green DNA, 72 h; series mostly up to 28.7 µM. In outline: as §1
Test [22] concerns C2A. Described as above. Particulars: P. falciparum in erythrocytes, SYBR Green DNA, 72 h; series mostly up to 28.7 µM. In outline:
as §1

In test [23] the test system is CP185. The description is as above. Conditions: P. falciparum in erythrocytes, SYBR Green DNA, 72 h; series mostly up to 28.7 µM. In outline:
as §1

Test [24] has as its system CP191. The description is as above. Conditions: P. falciparum in erythrocytes, SYBR Green DNA, 72 h; series mostly up to 28.7 µM. In outline: as §1
Test [25] relates to CP192. Described as above. Conditions: P. falciparum in erythrocytes, SYBR Green DNA, 72 h; series mostly up to 28.7 µM. In outline:
as §1

The test system of test [26] is CP194. Described as above. Conditions: P. falciparum in erythrocytes, SYBR Green DNA, 72 h; series mostly up to 28.7 µM. In outline:
as §1

Test [27] relates to CP201. Described as above. Conditions: P. falciparum in erythrocytes, SYBR Green DNA, 72 h; series mostly up to 28.7 µM. In outline:
as §1

Test [28] has as its system CP203. The test is described as above. Conditions: P. falciparum in erythrocytes, SYBR Green DNA, 72 h; series mostly up to 28.7 µM. In outline: as §1
In test [29] the test system is CP211. Described as above. Particulars: P. falciparum in erythrocytes, SYBR Green DNA, 72 h; series mostly up to 28.7 µM. In outline:
as §1

For test [30], the system named is CP215. The test is described as above. Particulars: P. falciparum in erythrocytes, SYBR Green DNA, 72 h; series mostly up to 28.7 µM. In outline:
as §1

For test [31], the system named is CP217. Described as above. Conditions: P. falciparum in erythrocytes, SYBR Green DNA, 72 h; series mostly up to 28.7 µM. In outline:
as §1

For test [32], the system named is CP237. The test is described as above. Particulars: P. falciparum in erythrocytes, SYBR Green DNA, 72 h; series mostly up to 28.7 µM. In outline:
as §1

For test [33], the system named is CP238. The test is described as above. Conditions: P. falciparum in erythrocytes, SYBR Green DNA, 72 h; series mostly up to 28.7 µM. In outline: as §1
The test system of test [34] is CP247. Described as above. Particulars: P. falciparum in erythrocytes, SYBR Green DNA, 72 h; series mostly up to 28.7 µM. In outline:
as §1

The subject of test [35] is CP250. Described as above. Particulars: P. falciparum in erythrocytes, SYBR Green DNA, 72 h; series mostly up to 28.7 µM. In outline:
as §1

The subject of test [36] is CP252. Described as above. Particulars: P. falciparum in erythrocytes, SYBR Green DNA, 72 h; series mostly up to 28.7 µM. In outline: as §1
Test [37] deals with CP256. Described as above. Conditions: P. falciparum in erythrocytes, SYBR Green DNA, 72 h; series mostly up to 28.7 µM. In outline:
as §1

In test [38] the test system is CP260. The test is described as above. Conditions: P. falciparum in erythrocytes, SYBR Green DNA, 72 h; series mostly up to 28.7 µM. In outline:
as §1

Test [39] relates to CP262. The description is as above. Conditions: P. falciparum in erythrocytes, SYBR Green DNA, 72 h; series mostly up to 28.7 µM. In outline:
as §1

Test [40] concerns CP265. Described as above. Conditions: P. falciparum in erythrocytes, SYBR Green DNA, 72 h; series mostly up to 28.7 µM. In outline:
as §1

Glutathione peroxidase 1 (Homo sapiens), sequence (P07203 whole entry, looked up): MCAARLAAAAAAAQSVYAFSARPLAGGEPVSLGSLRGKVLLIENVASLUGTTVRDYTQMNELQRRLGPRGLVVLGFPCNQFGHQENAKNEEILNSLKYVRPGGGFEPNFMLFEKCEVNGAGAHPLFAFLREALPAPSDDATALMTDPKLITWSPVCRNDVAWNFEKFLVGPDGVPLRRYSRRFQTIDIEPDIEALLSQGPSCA
Nicotinamide N-methyltransferase (Homo sapiens), sequence (P40261 whole entry, looked up): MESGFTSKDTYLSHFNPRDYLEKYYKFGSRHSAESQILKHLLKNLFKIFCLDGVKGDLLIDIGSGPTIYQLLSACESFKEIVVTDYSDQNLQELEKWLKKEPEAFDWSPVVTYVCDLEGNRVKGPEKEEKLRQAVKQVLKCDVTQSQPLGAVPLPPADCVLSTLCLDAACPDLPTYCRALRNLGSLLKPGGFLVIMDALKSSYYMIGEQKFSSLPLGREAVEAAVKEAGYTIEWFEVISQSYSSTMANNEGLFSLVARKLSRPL

With `COC[C@@H]1OC(=O)/C(=C\N(C)CCCN(C)C)C2=C(O)C(=O)C3=C([C@@H](OC(C)=O)C[C@@]4(C)[C@@H]3CC[C@@H]4O)[C@@]21C`, the Potency is 13 µM (active) in test [1], 2.59 µM (active) in [2] and 2.59 µM (active) in [3]. Moreover, in test [4], the Potency result is “inactive”.

For the molecule `COc1cc([C@@H]2c3cc4c(cc3[C@@H](O)[C@H]3COC(=O)[C@H]23)OCO4)cc(OC)c1O`, the max response in [5] was 5.77% (inactive). In test [6], the Potency is 0.651 µM (active).

`O=C1NC(=O)c2c1c1c3ccccc3[nH]c1c1[nH]c3ccccc3c21`: the Potency entry in test [6], in test [7], in test [9] and in test [4] was “inactive” each time. Further, the activity is -2.49% in [8], -2.73% in test [10] and -3.39% in [11].

For the molecule `CCCCCCCCCC[N+](C)(C)CCCCCCCCCC`, the Potency result in test [12] was “inactive”. The Potency in test [13] was 18.1 µM (active); in test [14], 16.1 µM (active); in test [15], 25.1 µM (active); in [5], 7.94 µM (active); in [16], 2 µM (active); in [17], 2 µM (active). In addition, the Potency was 7.08 µM (active) in test [18]; 6.31 µM (active) in test [19]; 7.08 µM (active) in [20]; 6.31 µM (active) in [21]; 4.47 µM (active) in test [22]; 4.47 µM (active) in [23]. In addition, the Potency in [24] was 3.98 µM (active); in test [25], 4.78 µM (active); in test [26], 6.75 µM (active); in test [27] it was 9.53 µM (active); in [28], 6.75 µM (active); in test [29] it was 9.53 µM (active). The Potency is 8.49 µM (active) in test [30]; 4.47 µM (active) in [31]; 7.08 µM (active) in test [32]; 5.62 µM (active) in test [33]; 4.47 µM (active) in [34]; 4.47 µM (active) in [35]. In addition, the Potency is 7.08 µM (active) in test [36]; 4.47 µM (active) in [37]; 3.98 µM (active) in test [38]; 5.36 µM (active) in test [39]; 5.01 µM (active) in [40].
